Reference: ChEMBL document CHEMBL1157539, “Thousands of chemical starting points for antimalarial lead identification” (Nature, 2010)

Each compound was assayed on Plasmodium falciparum (assay: GSK_TCMDC: Inhibition of Plasmodium falciparum 3D7 in whole red blood cells, using parasite LDH activity as an index of growth. Test compounds present at 2uM).
Type: functional
For `Cc1ccc(NC(=S)NC2CCN(CCCCCNC(=O)/C=C/c3ccc(Cl)c(Cl)c3)CC2)cc1Cl`, the Inhibition was 100%. In the case of `Cc1cc(NC(=O)c2ccsc2)ccc1OC1CCN(Cc2ccc(F)cc2)CC1.O=C(O)C(F)(F)F`, the Inhibition was 83%. `Cc1cccc2nc(-c3ccc(-c4cccc(CN5CCN(c6ccncc6)CC5)c4)cc3)[nH]c12.O=C(O)C(F)(F)F` showed an Inhibition of 100%. With `CC(C)C1=C[C@H]2C[C@]3(C4OCCO4)[C@@H]4CC[C@@H](C)[C@H]4C[C@@]2(COCc2cccc(C#N)c2)[C@]13C(=O)OC(c1ccccc1)c1ccccc1` the Inhibition was 88%. Work on `CC(C)N1CCC(NC(=O)N2CCCN(c3ncnc4cc(-c5ccc(Cl)cc5)sc34)CC2)CC1.O=C(O)C(F)(F)F` yielded an Inhibition of 81%. `CCc1ccccc1N1CCN(CCCC(=O)c2ccc(NC(=O)c3ccc(Cl)cc3)cc2)CC1` gave an Inhibition of 90%. `O=C(NC1CC1)c1ccc(N2CCCC(COc3ccccc3F)C2)nc1` (stereo unspecified) was tested, and the Inhibition was 87%. In the case of `CN(C)CCN(C)Cc1ccc(-c2ccc3c(Nc4ccc(Oc5ccccn5)cc4)ccnc3c2)o1`, the Inhibition was 100%. `CCC1CN2CCc3c([nH]c4ccccc34)[C@@H]2C[C@@H]1CC1NCCc2cc(OC)c(OC)cc21.Cl` (stereo partly specified) gave an Inhibition of 100%. For `CC(C)(CNC(=O)/C=C/c1ccc(Cl)c(Cl)c1)CNc1cc(=O)c2ccccc2[nH]1`, the Inhibition was 96%. Compound `CN(C)c1ccc(C(c2ccc(N(C)C)cc2)c2cc([N+](=O)[O-])ccc2Cl)cc1` has an Inhibition of 96%. Compound `COc1cccc(Nc2nc(C)cc(NC3CCN(Cc4ccccc4)CC3)n2)c1` has an Inhibition of 100%. For `Cc1cc(-c2nc3cncc(-c4cccc(CN5CCCC5Cc5cccnc5)c4)c3n2C)nn1C.O=C(O)C(F)(F)F` (stereo unspecified), the Inhibition was 83%. Work on `COc1cc(-c2ccccc2)ccc1C(=O)Nc1ccc2c(c1)N(C)CCC2` yielded an Inhibition of 85%. In the case of `Br.c1cc(Nc2nc(-c3ccc(-c4csc(Nc5ccncc5)n4)cc3)cs2)ccn1`, the Inhibition was 100%. For `COc1cc2c(cc1OC)-c1cc(=Nc3c(C)cc(C)cc3C)n(C)c(=O)n1CC2.Cl`, the Inhibition was 92%. With `COc1ccc(C2C(C(=O)Nc3cc(OC)c(OC)c(OC)c3)c3cc(OC)c(OC)cc3C(=O)N2C)cc1` (stereo unspecified) the Inhibition was 98%. In the case of `O=C(NCCN1CCCCC1)c1ccc(CNC(=O)c2ccc(O)c(-c3cccc(C(F)(F)F)c3)c2)cc1`, the Inhibition was 94%. Compound `Cl.N=C(N)c1ccc(-c2cc3ccc(C(=N)N)cc3[nH]2)cc1` has an Inhibition of 99%. `Clc1ccc(Cl)c2[nH]c(CNCCCNc3nc4ccccc4[nH]3)cc12` showed an Inhibition of 100%. `Cc1noc(C)c1-c1cccc(CNCc2ccc(-c3ccc(-c4nc5ccccc5[nH]4)s3)cc2)c1.O=C(O)C(F)(F)F` was tested, and the Inhibition was 100%. Compound `O=C(c1ccc(Cl)cc1)N1CCCC(C(=O)N(Cc2nnc(-c3ccccc3Cl)o2)C2CC2)C1` (stereo unspecified) has an Inhibition of 95%. `Cc1ccc2nc(-c3ccc(/C=C/C(=O)NC4CCN(Cc5ccccc5)CC4)cc3)[nH]c2c1C` was tested, and the Inhibition was 100%. With `Cl.NC(=O)c1cccc(Nc2nccc(Nc3ccc(Oc4c(Cl)cccc4Cl)c(Cl)c3)n2)c1` the Inhibition was 93%. `Cc1cccc2nc(-c3ccc(-c4cccc(NC(=O)c5cncn5C)c4)s3)[nH]c12` gave an Inhibition of 100%. `N#Cc1ccc(-c2cnc3ccc(NCCc4cccnc4)nn23)cc1` was tested, and the Inhibition was 99%. `NC(=O)c1cccc(C(=O)Nc2cccc(-c3cccc(-c4nc5ccccc5[nH]4)c3)c2)c1` was tested, and the Inhibition was 100%. `NCc1ccc(CNCc2cccc(-c3cccc(-c4nc5cc(F)ccc5[nH]4)c3)c2)cc1.O=C(O)C(F)(F)F` was tested, and the Inhibition was 100%. Compound `COc1ccc(CC(=O)Nc2ccc(Nc3nc(C)cc(N4CCCC4)n3)cc2)cc1` has an Inhibition of 100%. In the case of `CC(=O)Nc1cccc(/C=C/C(=O)N2CCC(N3CCCCC3)CC2)c1`, the Inhibition was 96%. For `Clc1ccc(-c2nc3cc(-c4ccc5nc(-c6ccc(Cl)cc6)[nH]c5c4)ccc3[nH]2)cc1`, the Inhibition was 100%. Work on `c1cncc(CNc2ncc(-c3ccsc3)c(-c3nccs3)n2)c1` yielded an Inhibition of 81%. `CC(C)CCn1c(Sc2ccc(C#N)c([N+](=O)[O-])c2)nnc1-c1ccccc1Cl` showed an Inhibition of 93%. `NS(=O)(=O)c1ccc(Nc2nccc(-c3c(-c4cccc(NC(=O)c5c(F)cccc5F)c4)nn4ccccc34)n2)cc1` gave an Inhibition of 93%. In the case of `Br.C=CCN1Cc2c(O)cccc2C(c2ccc(O)c(O)c2)C1` (stereo unspecified), the Inhibition was 97%. `O=C(Nc1ccc(C(=O)N(Cc2ccc3c(c2)OCO3)C2CCCC2)cc1)c1cccs1` gave an Inhibition of 97%.
